Results: ChEMBL document CHEMBL4513145, “CO-ADD screening of Biotechnology Research Centre (C.R.B.t) (Algeria) compounds”
Several values for one entry are separate records, joined by “and”; a condition that tells them apart may be missing. Identical values can stand only once. Entries with a potency or affinity are not part of this list.

Key:
Staphylococcus aureus = settings: Concentration 32 ug.mL-1, ASSAY_TEST Inhibition of Bacterial Growth, detection method Absorption (OD600), MEDIA CAMHB, plate type 384well, NBS, CORNING #3640, time 18 hr
Escherichia coli = settings: Concentration 32 ug.mL-1, ASSAY_TEST Inhibition of Bacterial Growth, detection method Absorption (OD600), MEDIA CAMHB, plate type 384well, NBS, CORNING #3640, time 18 hr

Compound | Inhibition (Staphylococcus aureus; 32 ug/mL) | Inhibition (Escherichia coli; 32 ug/mL) | Inhibition (Staphylococcus aureus) [%] | Inhibition (Escherichia coli) [%]
Cc1ccc(S(=O)(=O)N2CC(C)C(=O)N2S(=O)(=O)c2ccc(C)cc2)cc1 (stereo not drawn) | 12.43% and 4.65% | -5.27% and -6.97% |  | 
CC(C)(C)OC(=O)N1C(=O)C(Cc2ccccc2)CN1S(=O)(=O)c1ccc([N+](=O)[O-])cc1 (stereo not drawn) | 9.07% and 7.14% and -8.81% | -5.13% and -6.6% and -4.72% |  | 
CC(C)(C)OC(=O)N1C(O)C(Cc2ccccc2)CN1S(=O)(=O)c1ccc([N+](=O)[O-])cc1 (stereo not drawn) | 11.9% and 5.44% and 15.35% | 1.32% and -2.18% and -0.91% |  | 
CCCCCCCC1CN(S(=O)(=O)c2ccc(C)cc2)N(C(=O)OC(C)(C)C)C1=O (stereo not drawn) |  |  | 0.71 | -11.74
O=C1ON(C(=O)OCc2ccccc2)CC1Cc1ccccc1 (stereo not drawn) | 5.51% and 8.05% | -4.21% and -4.06% |  | 
CC1CN(S(=O)(=O)c2ccc([N+](=O)[O-])cc2)N(C(=O)OC(C)(C)C)C1O (stereo not drawn) |  |  | 60.53 | -0.56
CC1CN(C(=O)OCc2ccccc2)OC1=O (stereo not drawn) | 5.54% and 4.49% and 4.77% | -4.89% and -2.17% and -2.01% |  | 
CC1CN(S(=O)(=O)c2ccc([N+](=O)[O-])cc2)N(C(=O)OC(C)(C)C)C1=O (stereo not drawn) | 12.53% and 22.23% and 12.31% | -2.77% and -4.85% and -5.54% |  | 
CCCCCCCC1CN(S(=O)(=O)c2ccc(C)cc2)N(C(=O)OC(C)(C)C)C1O (stereo not drawn) |  |  | 6.71 | -7.16
